Results on 34 molecules are retold here after PubChem BioAssay (NCI).

This is part of a sample that, as a whole, favours compounds with a hit. Of some 83,000 tested, about 20% had one in any assay.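 Interpretation: 100, growth as untreated; towards 0, rising growth inhibition; 0, no net growth; 0 to -100, cell death. Compounds scoring below 10 were considered active.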 A number with no mark means an inactive call. Calls of active or inactive are those of the source.

For the assay, the system named is MDA-MB-231 breast. The experiment in a line: NCI-60 one-dose screen, 48 h (100 = growth as untreated, 0 = no growth, -100 = all killed). Particulars: 10 µM unless noted.
With `Cc1cccc(NC(=O)Nc2ccc(-c3ccc4c(c3)NC(=O)/C4=C\c3ccc[nH]3)cc2)c1`, the growth is 93%. To `Cc1cc2nc3c4cc(C=O)ccc4n(CCN(C)C)c3nc2cc1C` belongs 24%; to `c1ccc2c(-c3nccs3)c[nH]c2c1`, 92.6%; to `COc1cc(NC(C)CCCNC(=O)CCC(=O)NCCCNCCCCCCCCCCNCCCNC(=O)CCC(=O)NCCCC(C)Nc2cc(OC)cc3cccnc23)c2ncccc2c1` (centres undefined), 34.6% [8 µM].

For the molecule `O=C1c2ccc3c4c(ccc(c24)C(=O)N1CCCNCc1ccccc1)C(=O)N(CCCNCc1ccccc1)C3=O`, the growth was -8.41% (active). Regarding `COc1ccc(CNCCN2C(=O)c3ccc4c5c(ccc(c35)C2=O)C(=O)N(CCNCc2ccc(OC)c(OC)c2OC)C4=O)c(OC)c1OC`, the growth was -8.31% (active). As for `CCN(CC)c1ccc(C(=O)c2ccccc2)cc1`, the growth was 100%.

With `COc1cc2c(c(O)c1Cl)C(=O)c1c(O)cc(C[C@H](C)O)cc1[C@H]2[C@H]1c2cc(C[C@H](C)O)cc(O)c2C(=O)c2c1cc(OC)c(Cl)c2O`, the growth was -57.9% (active). Consider `Nc1c(C(=O)Nc2cccc3cnccc23)sc2nc3c(cc12)C(=O)CCC3`, for which the growth was 83.4%. To `O=C(CCN1CCCC1)Nc1ccc2c(Nc3ccc(F)cc3)c3ccccc3nc2c1` belongs -17.2% (active); to `COc1cc2c(cc1OC)C(=O)/C(=C/c1cc(C)c(O)c(C)c1)S2`, 56.9%.

Turning to `CCCCCN1C=C/C(=C\C(=O)N(C)c2ccc(Oc3ccccc3)cc2)c2ccccc21`, the growth is 76.9%.

As to `C/C(=N\Nc1cc(C)nc2ccc(Br)cc12)c1ccc([N+](=O)[O-])cc1`, the growth was 59.4%. For `N/C(=N\C(N)=N\c1nc2ccccc2s1)c1ccnc(Br)c1`, the growth is 51.7%. Consider `COc1cc(/C=N/NC(=O)c2cnn3c2NC(c2ccccc2)C3)ccc1Oc1ccccc1` (centres undefined), for which the growth was 44.3%. To `COc1cc(-c2n/c(=C\c3c(O)[nH]c4ccc(Cl)cc34)cc3c2=Nc2ccccc2-3)ccc1F` belongs -7.94% (active); to `c1ccc2c(-c3c[nH]c4ccccc34)c3c(cc2c1)[nH]c1ccccc13`, 71.6%; to `C=C(C)[C@@H]1CC[C@]2(CN)CC[C@]3(C)[C@H](CC[C@@H]4[C@@]5(C)CCCNC(C)(C)[C@@H]5CC[C@]43C)[C@@H]12`, -79.7% (active). With `CCOC(=O)/C(C#N)=C1/NNC(=Nc2cccnc2)S1`, the growth was 98.8%.

Take `O=C1c2ccc3c4c(ccc(c24)C(=O)N1CCCNCc1ccccc1Cl)C(=O)N(CCCNCc1ccccc1Cl)C3=O`: the growth was 16.7%. For the molecule `CCN(CC)c1ccc(/C=N/NC(=O)CSc2nc3ccccc3c(=O)n2Cc2ccc(S(N)(=O)=O)cc2)c(O)c1`, the growth is 25.3%. For the molecule `COc1cc(/C=C/c2cc(O)c(C(C)=O)c(O)c2)cc2c1O[C@]1(C)CC[C@@H](O)C(C)(C)[C@H]1C2`, the growth was 37.6%. Turning to `O=C(CCN1CCCC1)Nc1ccc2c(NCCCc3ccccc3)c3ccccc3nc2c1`, the growth is -24.3% (active). As for `CCSCC1CC(O)(c2ccccc2)CC(c2ccc(F)cc2)O1` (centres undefined), the growth was 20.6%. Consider `N/C(=N\C(N)=N\c1nc2ccccc2s1)c1cnccn1`, for which the growth is 58.1%. In the case of `C#CCNC(=O)[C@]1(C)CC[C@]2(C)CC[C@@H]3C(=CC[C@H]4[C@@]3(C)CC[C@H]3C(C)(C)C(=O)CC[C@]43C)[C@@H]2C1`, the growth was 98%. Regarding `CCc1ccc(CNc2ccc(N3CCOCC3)c(C(=O)O)c2)cc1`, the growth is 114%.

Turning to `COc1ccc(/C=N/NC(=O)c2cnn3c2NC(c2ccccc2)C3)cc1OC` (centres undefined), the growth was 66%.

On to `N#CC1=C(/N=C/c2ccccc2)Oc2c(ccc3ccccc23)C1c1ccc([N+](=O)[O-])cc1` (centres undefined), for which the growth was 72.7%. For the molecule `O=C(Cc1ccccc1)NNc1nc(Cl)nc(N2CCN(C(c3ccccc3)c3ccccc3)CC2)n1`, the growth is 84.4%. To `COC(=O)C1=C(C(=O)ON)[C@@H]2C=C[C@@]1([C@@H](Cc1ccccc1)Nc1ccccc1)O2` belongs 106%; to `CCCOC(=O)N[C@H]1CCc2c(Cl)c(OC)c(OC)c(OC)c2-c2ccc(SC)c(=O)cc21`, -16.7% (active); to `CCN(CC)CCCC(C)Nc1cc(O)cc2cccnc12` (centres undefined), 69.4%. As to `O=C1c2ccc3c4c(ccc(c24)C(=O)N1CCCNCc1ccccc1F)C(=O)N(CCCNCc1ccccc1F)C3=O`, the growth was -7.55% (active).
